# Bioassay records deposited in PubChem BioAssay by National Center for Advancing Translational Sciences (NCATS).
# PTHR1 agonist: activates the human parathyroid hormone receptor PTHR1 | Q03431 | AID 743266 | Potency, µM (series often up to 115 µM), for inactives: at the top dose activation, hits mostly activators | HEK293 GP2 PTHR1 cells, GloSensor cAMP luminescence, 1 h | 410,000 compounds, 0.075% hits; also: potency is read from the fitted curve at half-maximal effect; nearly all actives have a fitted effect of over 55% in size
#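 HEK-293-derived GP2 cells expressing PTHR1 and a GloSensor cAMP reporter, 3,000/well, plated overnight, given luciferin plus IBMX (each 0.5 mM as added) for 1 h at 37 °C, then compound for 1 h at 37 °C. Luminescence was read after 15 min at room temperature.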
# TSHR antagonist: antagonists of human thyroid stimulating hormone receptor | P16473 | TSHR-expressing cells, TSH-stimulated cAMP HTRF, 2 h; hits give low values | activity change, negative = inhibition, % at 11.5 µM | 330,000 compounds, 0.2% hits;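 active = activity change below a set negative limit, meaning inhibition stronger than a set level, cut at about -70% in these data; inconclusive = activity change between two set negative limits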; also: % is scaled to controls: 0 for no effect and ±100 for the full control effect
# Target sequence (P16473 whole entry, looked up): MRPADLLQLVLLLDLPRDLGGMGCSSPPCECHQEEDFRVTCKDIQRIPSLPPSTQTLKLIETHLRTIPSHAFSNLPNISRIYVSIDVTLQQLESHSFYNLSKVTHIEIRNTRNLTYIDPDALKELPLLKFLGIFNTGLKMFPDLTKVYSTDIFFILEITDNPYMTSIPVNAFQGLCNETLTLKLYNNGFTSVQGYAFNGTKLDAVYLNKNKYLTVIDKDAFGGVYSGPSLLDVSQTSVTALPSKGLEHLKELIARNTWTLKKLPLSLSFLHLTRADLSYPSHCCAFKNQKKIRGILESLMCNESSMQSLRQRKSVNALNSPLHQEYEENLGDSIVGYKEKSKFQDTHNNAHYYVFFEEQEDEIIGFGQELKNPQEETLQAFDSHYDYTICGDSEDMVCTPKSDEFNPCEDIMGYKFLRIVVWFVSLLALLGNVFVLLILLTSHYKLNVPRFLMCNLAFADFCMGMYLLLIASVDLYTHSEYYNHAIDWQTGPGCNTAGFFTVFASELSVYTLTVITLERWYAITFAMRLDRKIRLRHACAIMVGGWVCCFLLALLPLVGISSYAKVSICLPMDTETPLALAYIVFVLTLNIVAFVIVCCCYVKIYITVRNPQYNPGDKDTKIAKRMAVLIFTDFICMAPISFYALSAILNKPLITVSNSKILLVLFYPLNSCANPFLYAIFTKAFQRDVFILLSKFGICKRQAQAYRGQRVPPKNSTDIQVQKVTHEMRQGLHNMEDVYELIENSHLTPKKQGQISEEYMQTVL
#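 Antagonism was scored as loss of TSH-driven cAMP in TSHR cells, stimulated with 4nM TSH (EC80) for 2 hours at 37 deg C and detected by homogeneous HTRF competition immunoassay.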
# GLP1R inv ag: GLP-1 receptor (human) inverse agonism | P43220 | HEK293 GLP-1R CRE-luciferase, luminescence, 24 h; GLP-1R form is constitutively active | Potency, µM (highest dose often 38.3 µM), without a hit: top-dose activity change, negative = inhibition, hits mostly inhibitors | 410,000 compounds, 1.6% hits | AID 624417; also: potency is read from the fitted curve at half-maximal effect; % is scaled to controls: 0 for no effect and ±100 for the full control effect; nearly all actives have a fitted effect of over 55% in size
#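 Assay principle: reduced luminescence from a cAMP-responsive reporter in HEK293 cells co-expressing a constitutively active GLP-1R. Conditions: 24 hr compound incubation, 37 deg C, 5% CO2.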
# HEK293 tox: cytotoxic in the GLP-1 receptor inverse agonist counter-screen; HEK293 cAMP-luciferase reporter cells, luminescence, 24 h; Potency, µM (series often up to 38.3 µM), for inactives: at the top dose activity change, negative = inhibition, most hits filed as inhibitors; 410,000 compounds, 0.13% hits; AID 624418;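 also: loss of luciferase light is scored as toxicity; potency is read from the fitted curve at half-maximal effect; % is scaled to controls: 0 for no effect and ±100 for the full control effect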
#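 Cells in DMEM/10% Nu serum/1% pen-strep, 1536-well format. Pre-incubated 12 h, dosed with 23 nL compound, incubated a further 24 h. Luciferase detection, 12 min at room temp, luminescence.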
# GLP-1R agonist: GLP-1 receptor (human) agonism; HEK293 GLP-1R CRE-luciferase, luminescence, 4-6 h; cells express a hypersensitive GLP-1R form; Potency, µM (series often up to 45.6 µM), inactives show at the top dose activation, usual class: activators; 380,000 compounds, 0.007% hits; also: potency is read from the fitted curve at half-maximal effect; % of control where 0% means no effect
# Numbers without * were called inactive; i = inactive; u = inconclusive; x = not tested or not shown; [ ] = another dose, or the depositor's remark. Compounds with a hit are over-represented: about 1.8% of the library has one in this group of screens. Unless noted, calls follow the shape of the dose curve; as a rule, active = well fitted curve in the direction sought with a large enough effect; inconclusive = small, poorly fitted or top-dose-only effect, or another doubt; inactive = no such curve, though single readings can be large; an effect the other way counts as inactive or inconclusive.
SMILES,PTHR1 agonist,TSHR antagonist,GLP1R inv ag,HEK293 tox,GLP-1R agonist
S=c1[nH]nc(C2CCCCC2)n1/N=C/c1ccncc1,-17%,-5,1.8µM*,5%,-2%
COc1cccc(C=Nc2ccc(N3CCOCC3)cc2)c1O,i,-7,-3%,2%,14%
CCN(CC)CCCN(Cc1cc2cc(OC)ccc2[nH]c1=O)C(=O)Nc1ccc(F)cc1,i,0,4.5µM*,-18%,14%
N#CCCN(NC(=O)OCc1ccccc1)C(=O)OCc1ccccc1,i,x,-6%,-15%,1%
O=C(Nc1ccc(F)cc1)c1ccccc1Oc1ccc(C(F)(F)F)cc1[N+](=O)[O-],-35%,57,10µM*,u,-12%
Cc1cc(S(=O)(=O)Nc2ccc(-c3ccc(N4CCCCCC4)nn3)cc2)c(C)cc1Cl,i,x,7.9µM*,-23%,x
Cc1ccc(N/N=C2\CCS(=O)(=O)c3sccc32)cc1,-15%,-7,4µM*,-28%,15%
CC1CN(c2ncnc3c2c(-c2ccccc2)cn3-c2ccc(F)cc2)CC(C)O1 (centres undefined),-23%,-11,4µM*,6%,12%
CCN(CC)c1ccc(NC(=O)CN2CCN(CC(=O)Nc3ccc(OC)cc3)CC2)cc1,-2%,8,-10%,1%,2%
COc1ccc2[nH]c(=O)cc(C(=O)O)c2c1,-18%,9,2%,11%,-1%
c1ccc2c(c1)CC/C2=N/Nc1nc2ccccc2[nH]1,i,0,u,3.5µM*,0%
Cc1nn(CC(C)C)c(Cl)c1C(=O)N(c1ccc(Cl)cc1F)S(C)(=O)=O,-11%,-4,8.9µM*,-12%,-3%
O=S1(=O)c2ccccc2N(Cc2cccc(Cl)c2)c2ccccc21,-12%,x,u,18%,x
O=C(NCCC1=CCCCC1)c1ccc(Cl)c(S(=O)(=O)Nc2ccccc2)c1,-23%[57.5 µM],-31,u,-5%,4%
CCc1sc(C(=O)Nc2nc(C)cs2)cc1C,i,-18,10µM*,u,4%
Cc1ccc(-n2nnnc2SCCNS(=O)(=O)c2ccccc2)cc1C,28%[57.5 µM],-13,11µM*,4%,4%
CCN(CC)CCCNC(=O)Cc1csc2nc(-c3ccc(Cl)cc3)cn12,-23%,x,u,2%,x
Cc1cccc(NC(=S)NCc2ccccn2)c1,i,4,u,u,0%
Cn1cnc(S(=O)(=O)N2CCCC(C(=O)Nc3ccc(OC(F)(F)F)cc3)C2)c1 (centres undefined),-9%,x,-29%,3%,x
COc1ccc(C)cc1Nc1nc2c(S(=O)(=O)c3cc(C)ccc3C)nnn2c2ccsc12,-22%,x,-2%,0%,x
COc1ccc(CNCCC(c2ccc(OC)cc2)c2ccccc2OC)cc1 (centres undefined),0%,-8,10µM*,u,5%
Cn1nc(C(=O)Nc2ccc(F)c(Cl)c2)c2c1-c1ccccc1S(=O)(=O)C2,i,x,16%,4%,x
Cc1ccc(C)c(Cn2c(=O)c3c(nc4n3CCN4c3ccc(F)cc3)n(C)c2=O)c1,u,x,-12%,19%,x
Cc1ccc(S(=O)(=O)N(C)c2cc(S(=O)(=O)N3CCOCC3)c(C)cc2C)cc1,i,-10,-18%,17%,-2%
COCCNC(=O)C(c1ccco1)N(C(=O)Cn1nnc2ccccc21)c1ccccc1C (centres undefined),i,-5,u,-21%,-9%
COc1ccc(/C=N/Nc2nc(Nc3ccccc3)nc(N3CCCCC3)n2)c(OC)c1,-24%,-25,u,5µM*,3%
Cc1noc(C)c1CCC(=O)NC1CCCN(Cc2ccc(Cl)cc2)C1 (centres undefined),-12%,-7,-5%,-2%,-6%
Cc1ccc(OCCn2c(-c3ccc(Br)cc3)nc3ccccc3c2=O)cc1C,i,x,7%,1%,x
